Measured values published in PubChem BioAssay (EPA / NIEHS).
The source made the active and inactive calls. The calls were made as follows: active = hit-call score of the fitted dose curve at least 0.9, where 1 is the maximum; inactive = score below 0.9.

Legend:
[1] = ATG_NFI_CIS: Attagene CIS-FACTORIAL HepG2 Assay for human Nuclear Factor I (NFI) (AID 2282989); details: HepG2 cis-regulatory reporter, NFI response element transcription; actives raise or lower the signal
How it was run: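 Endogenous TF activity in HepG2 cells transiently transfected with cis-element-driven multiplexed reporter units, read 24 h after dosing. Reporter mRNA quantified by RT-PCR, 6-FAM labelling, HpaI digestion and capillary electrophoresis; bidirectional fit versus DMSO.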

[2] = molecular target: Myc proto-oncogene protein (Homo sapiens) (UniProt P01106); assay: ATG_Myc_CIS: Attagene CIS-FACTORIAL HepG2 Assay for human Myelocytomatosis (Myc) Proto-Oncogene Transcription Factor (AID 2282990); details: HepG2, Attagene cis-reporter transcription factor activity; actives raise or lower the signal
How it was run: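 HepG2 cells transiently transfected with multiple cis-promoter-driven reporter transcription units, so endogenous TF activity is read. After 24 h compound exposure, reporter mRNA was quantified by RT-PCR, 6-FAM labelling, HpaI digestion and capillary electrophoresis; bidirectional fit versus DMSO.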

[3] = ATG_NF_kB_CIS: Attagene CIS-FACTORIAL HepG2 Assay for human Nuclear Factor Kappa B (NF-kB) (AID 2282991); details: HepG2 Attagene cis-factorial NF-kB reporter mRNA; actives raise or lower the signal
How it was run: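 Fluorescence of labelled RT-PCR products separated by capillary electrophoresis gives reporter mRNA levels from transfected HepG2 cells exposed 24 h; values are fitted in both directions relative to DMSO.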

[4] = ATG_NRF2_ARE_CIS: Attagene CIS-FACTORIAL HepG2 Assay for human Nuclear Factor Erythroid 2 Related Factor 2 (NFR2) response to Antioxidant Response Elements (ARE) (AID 2282992); details: HepG2 Attagene ARE/NRF2 reporter, transcription factor activity; actives raise or lower the signal
How it was run: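 Fluorescence intensity of reporter-specific cDNA fragments, separated by capillary electrophoresis, reflects mRNA induction in transfected HepG2 cells at 24 h. Activity is fitted bidirectionally, DMSO serving as baseline.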

[5] = ATG_Oct_MLP_CIS: Attagene CIS-FACTORIAL HepG2 Assay for human Octamer-Binding Transcription Factor (Oct) (AID 2282993); details: HepG2 Attagene cis-factorial Oct reporter, mRNA; actives raise or lower the signal
How it was run: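 HepG2 cells transiently transfected with cis-element-driven reporter transcription units (endogenous TF activity); 24 h compound exposure. Reporter mRNA quantified by RT-PCR, 6-FAM labelling, HpaI digestion and capillary electrophoresis; bidirectional fit versus DMSO baseline.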

[6] = molecular target: Cellular tumor antigen p53 (Homo sapiens) (UniProt P04637); assay: ATG_p53_CIS: Attagene CIS-FACTORIAL HepG2 Assay for human p53 Transcription Factor (AID 2282994); details: HepG2 p53 cis-element reporter, Attagene mRNA; actives raise or lower the signal
How it was run: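 Transiently transfected HepG2 (multiple cis reporter transcription units); exposure 24 h; reporter RNA via RT-PCR, 6-FAM extension, 2 h HpaI digest at 37 C, CE detection; DMSO baseline.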

Myc proto-oncogene protein (Homo sapiens), sequence (P01106 whole entry, looked up): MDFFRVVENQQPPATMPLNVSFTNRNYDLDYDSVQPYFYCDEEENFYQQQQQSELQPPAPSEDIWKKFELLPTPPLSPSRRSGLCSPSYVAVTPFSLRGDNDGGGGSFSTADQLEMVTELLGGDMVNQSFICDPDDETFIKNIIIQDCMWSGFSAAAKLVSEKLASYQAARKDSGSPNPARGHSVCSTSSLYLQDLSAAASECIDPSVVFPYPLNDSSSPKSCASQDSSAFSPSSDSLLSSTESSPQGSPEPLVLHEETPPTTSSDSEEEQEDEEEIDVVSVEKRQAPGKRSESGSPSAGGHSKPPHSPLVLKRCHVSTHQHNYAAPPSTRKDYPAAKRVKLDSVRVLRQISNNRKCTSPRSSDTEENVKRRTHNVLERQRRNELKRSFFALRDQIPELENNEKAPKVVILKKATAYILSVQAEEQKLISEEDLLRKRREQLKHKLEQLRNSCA
Cellular tumor antigen p53 (Homo sapiens), sequence (P04637 whole entry, looked up): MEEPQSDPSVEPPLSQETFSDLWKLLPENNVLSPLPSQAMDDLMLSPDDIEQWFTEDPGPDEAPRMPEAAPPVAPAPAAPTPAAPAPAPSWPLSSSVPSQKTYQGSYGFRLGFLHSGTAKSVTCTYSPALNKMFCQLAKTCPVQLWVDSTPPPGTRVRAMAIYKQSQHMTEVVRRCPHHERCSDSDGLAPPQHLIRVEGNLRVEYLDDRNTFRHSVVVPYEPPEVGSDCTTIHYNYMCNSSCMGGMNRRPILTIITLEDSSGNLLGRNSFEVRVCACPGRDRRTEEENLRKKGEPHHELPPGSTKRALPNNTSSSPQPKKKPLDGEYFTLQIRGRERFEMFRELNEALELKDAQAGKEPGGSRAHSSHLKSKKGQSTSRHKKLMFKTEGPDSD

With Nc1ccc(Oc2ccc(N)c(N)c2)cc1 the outcome [1] was “inactive”, the outcome [2] was “inactive” and the outcome [3] was “inactive”. For the same compound, the AC50 [4] was 30.6 µM (active) and the outcome [5] was “inactive”.

In the case of O=[N+]([O-])C1(Br)COCOC1, the outcome [1] was “inactive”, the outcome [2] was “inactive” and the AC50 [3] was 51.7 µM (active). The outcome [4] was “inactive”, the outcome [5] was “inactive” and the AC50 [6] was 53.8 µM (active).

For O=C(O)c1cc(Cl)cc([N+](=O)[O-])c1Cl, the outcome [1] was “inactive”, the outcome [2] was “inactive” and the outcome [3] was “inactive”. The outcome [4] was “inactive”, the outcome [5] was “inactive” and the outcome [6] was “inactive”.

With O=C(c1ccccc1)C1CCC1 the outcome [1] was “inactive”, the outcome [2] was “inactive” and the outcome [3] was “inactive”. The outcome [4] was “inactive” and the outcome [5] was “inactive”.

In the case of Oc1ccc(Cl)cc1Cc1cc(Cl)ccc1O, the AC50 [1] was 5.83 µM (active), the outcome [2] was “inactive” and the outcome [3] was “inactive”. The AC50 [4] was 2.75 µM (active) and the AC50 [5] was 7.99 µM (active).

With O=c1cc[nH]c(=S)[nH]1 the outcome [1] was “inactive”, the outcome [2] was “inactive” and the outcome [3] was “inactive”. For the same compound, the outcome [4] was “inactive”, the outcome [5] was “inactive” and the outcome [6] was “inactive”.

For COCCCOCCCOC, the outcome [1] was “inactive”, the outcome [2] was “inactive” and the outcome [3] was “inactive”. The outcome [4] was “inactive” and the outcome [5] was “inactive”.

For c1cc(N(CC2CO2)CC2CO2)ccc1OCC1CO1 (configuration not stated), the AC50 [1] was 27 µM (active), the AC50 [2] was 163 µM (active) and the AC50 [3] was 48.4 µM (active). For the same compound, the AC50 [4] was 25.4 µM (active) and the AC50 [5] was 20.3 µM (active).

In the case of CC(C)(C)C1CCCCC1=O (configuration not stated), the outcome [1] was “inactive”, the outcome [2] was “inactive” and the outcome [3] was “inactive”. The outcome [4] was “inactive” and the outcome [5] was “inactive”.

For CCN(CC)c1ccc(C(=O)c2ccccc2C(=O)O)c(O)c1, the outcome [1] was “inactive”, the outcome [2] was “inactive” and the outcome [3] was “inactive”. The outcome [4] was “inactive” and the outcome [5] was “inactive”.

In the case of O=C1CCCC(=O)O1, the outcome [1] was “inactive”, the outcome [2] was “inactive” and the outcome [3] was “inactive”. For the same compound, the outcome [4] was “inactive”, the outcome [5] was “inactive” and the outcome [6] was “inactive”.

For O=C(Nc1cccc(C(F)(F)F)c1)c1cc(Br)cc(Br)c1O, the AC50 [1] was 100 µM (active), the AC50 [2] was 166 µM (active) and the AC50 [3] was 169 µM (active). The AC50 [4] was 0.851 µM (active), the AC50 [5] was 2.95 µM (active) and the AC50 [6] was 147 µM (active).

For O=C1C=CC(=O)O1, the outcome [1] was “inactive”, the outcome [2] was “inactive” and the outcome [3] was “inactive”. For the same compound, the outcome [4] was “inactive”, the outcome [5] was “inactive” and the outcome [6] was “inactive”.

For COC=O, the outcome [1] was “inactive”, the outcome [2] was “inactive” and the outcome [3] was “inactive”. The outcome [4] was “inactive” and the outcome [5] was “inactive”.

For OC1CCCC1, the outcome [1] was “inactive”, the outcome [2] was “inactive” and the outcome [3] was “inactive”. For the same compound, the outcome [4] was “inactive” and the outcome [5] was “inactive”.

In the case of CCCCCCCOC(=O)CCC, the outcome [1] was “inactive”, the outcome [2] was “inactive” and the outcome [3] was “inactive”. The outcome [4] was “inactive” and the outcome [5] was “inactive”.

For COc1ccc(NC(C)=O)cc1N, the outcome [1] was “inactive”, the outcome [2] was “inactive” and the outcome [3] was “inactive”. The outcome [4] was “inactive” and the outcome [5] was “inactive”.

For Cc1cc(C)c(C)cc1C, the outcome [1] was “inactive”, the outcome [2] was “inactive” and the outcome [3] was “inactive”. The outcome [4] was “inactive”, the outcome [5] was “inactive” and the outcome [6] was “inactive”.

With C=CC(C)(CCC=C(C)C)OC(=O)CC(C)C (configuration not stated) the outcome [1] was “inactive”, the outcome [2] was “inactive” and the outcome [3] was “inactive”. The AC50 [4] was 100 µM (active) and the outcome [5] was “inactive”.

In the case of CC(CC=O)CCCC(C)(C)O (configuration not stated), the outcome [1] was “inactive”, the outcome [2] was “inactive” and the outcome [3] was “inactive”. For the same compound, the outcome [4] was “inactive” and the outcome [5] was “inactive”.

For OCCc1ccncc1, the outcome [1] was “inactive”, the outcome [2] was “inactive” and the outcome [3] was “inactive”. The outcome [4] was “inactive” and the outcome [5] was “inactive”.

With OC1OCCOC1O (configuration not stated) the outcome [1] was “inactive”, the outcome [2] was “inactive” and the outcome [3] was “inactive”. For the same compound, the outcome [4] was “inactive”, the outcome [5] was “inactive” and the outcome [6] was “inactive”.

In the case of CC(C)c1ccc2cc(C(C)C)ccc2c1, the outcome [1] was “inactive”, the outcome [2] was “inactive” and the outcome [3] was “inactive”. For the same compound, the AC50 [4] was 100 µM (active) and the outcome [5] was “inactive”.

In the case of O=C1CCC(=O)N1Cl, the outcome [1] was “inactive”, the outcome [2] was “inactive” and the outcome [3] was “inactive”. The outcome [4] was “inactive” and the outcome [5] was “inactive”.

With Cn1c(=O)[nH]c2ncn(C)c2c1=O the outcome [1] was “inactive”, the outcome [2] was “inactive” and the outcome [3] was “inactive”. The outcome [4] was “inactive”, the outcome [5] was “inactive” and the outcome [6] was “inactive”.

For CCCC(=O)OCc1ccccc1, the outcome [1] was “inactive”, the outcome [2] was “inactive” and the outcome [3] was “inactive”. The outcome [4] was “inactive”, the outcome [5] was “inactive” and the outcome [6] was “inactive”.

For SCCc1cnccn1, the outcome [1] was “inactive”, the outcome [2] was “inactive” and the AC50 [3] was 47.7 µM (active). For the same compound, the outcome [4] was “inactive”, the outcome [5] was “inactive” and the AC50 [6] was 46.4 µM (active).

With O=C(C=Cc1ccccc1)OCc1ccccc1 the outcome [1] was “inactive”, the outcome [2] was “inactive” and the outcome [3] was “inactive”. For the same compound, the AC50 [4] was 34.4 µM (active), the outcome [5] was “inactive” and the outcome [6] was “inactive”.

In the case of CCCCC(CC)COC(=O)c1ccccc1 (configuration not stated), the outcome [1] was “inactive”, the outcome [2] was “inactive” and the outcome [3] was “inactive”. For the same compound, the outcome [4] was “inactive” and the outcome [5] was “inactive”.

With O=C(O)C(c1ccc(Cl)cc1)c1ccc(Cl)cc1 the outcome [1] was “inactive”, the outcome [2] was “inactive” and the outcome [3] was “inactive”. For the same compound, the outcome [4] was “inactive” and the outcome [5] was “inactive”.

In the case of CC(=O)OC1C2(C)CCC(C2)C1(C)C (configuration not stated), the outcome [1] was “inactive”, the outcome [2] was “inactive” and the outcome [3] was “inactive”. The outcome [4] was “inactive” and the outcome [5] was “inactive”.

With Cc1ccc2oc(=O)ccc2c1 the outcome [1] was “inactive”, the outcome [2] was “inactive” and the outcome [3] was “inactive”. For the same compound, the AC50 [4] was 58.4 µM (active) and the outcome [5] was “inactive”.
